In paper PMC4336329 (PLoS ONE, 2015):
The whole screen tested about 310,000 compounds, of which about 14,000 (4.5%) showed an effect of 50% or more. The effect is printed as a negative number. For the sample, strong results were picked, then their nearest neighbours and some compounds at random.

Biological target: human ether-à-go-go-related gene (hERG) potassium channel (human, UniProt Q12809)
Assay: primary screen, population patch clamp on CHO cells stably expressing hERG; higher = less effect of the substance
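Further: peak tail current of the secondary pulse compared with the same well before compound.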

Sequence of human ether-à-go-go-related gene (hERG) potassium channel (Q12809 whole entry, looked up): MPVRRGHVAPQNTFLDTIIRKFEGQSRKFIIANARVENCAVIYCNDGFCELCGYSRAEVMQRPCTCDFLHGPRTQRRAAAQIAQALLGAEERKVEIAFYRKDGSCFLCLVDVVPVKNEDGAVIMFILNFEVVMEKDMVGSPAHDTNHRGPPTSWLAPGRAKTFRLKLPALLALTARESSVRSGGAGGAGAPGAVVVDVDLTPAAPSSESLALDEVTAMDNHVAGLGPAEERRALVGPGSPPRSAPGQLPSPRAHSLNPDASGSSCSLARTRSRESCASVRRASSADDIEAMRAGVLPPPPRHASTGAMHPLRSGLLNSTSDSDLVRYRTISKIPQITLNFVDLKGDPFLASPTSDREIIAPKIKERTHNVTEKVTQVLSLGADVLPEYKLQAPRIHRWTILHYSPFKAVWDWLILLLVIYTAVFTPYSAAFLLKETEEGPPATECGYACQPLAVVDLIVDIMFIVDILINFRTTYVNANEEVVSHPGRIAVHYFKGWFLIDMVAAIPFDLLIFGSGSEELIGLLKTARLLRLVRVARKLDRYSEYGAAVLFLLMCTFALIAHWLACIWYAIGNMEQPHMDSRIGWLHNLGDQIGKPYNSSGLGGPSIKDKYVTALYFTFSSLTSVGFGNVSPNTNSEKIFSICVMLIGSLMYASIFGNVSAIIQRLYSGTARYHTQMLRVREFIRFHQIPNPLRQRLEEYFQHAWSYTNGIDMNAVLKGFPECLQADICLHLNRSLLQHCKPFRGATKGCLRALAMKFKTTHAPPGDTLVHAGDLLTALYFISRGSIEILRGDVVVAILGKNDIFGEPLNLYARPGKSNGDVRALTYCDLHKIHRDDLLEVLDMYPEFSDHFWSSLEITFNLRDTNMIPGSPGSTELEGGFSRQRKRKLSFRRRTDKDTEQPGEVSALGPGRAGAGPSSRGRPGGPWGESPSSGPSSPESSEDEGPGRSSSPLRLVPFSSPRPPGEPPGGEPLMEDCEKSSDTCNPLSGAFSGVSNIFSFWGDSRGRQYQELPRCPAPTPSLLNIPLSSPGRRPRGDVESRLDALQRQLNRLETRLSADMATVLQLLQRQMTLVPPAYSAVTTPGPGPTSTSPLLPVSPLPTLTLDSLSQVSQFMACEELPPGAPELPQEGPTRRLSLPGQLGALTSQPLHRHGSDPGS

Question: Which “hERG current change (%, negative = inhibition) at 10uM” value does the source give for `CC(=O)Nc1ccccc1C(=O)C(=O)Nc1ccc(C)c(F)c1` here?
Answer: The value was 24.3%.

Question: With `O=C(CCNS(=O)(=O)c1ccc2c(c1)CCC(=O)N2)NCc1ccc2c(c1)OCO2` as the compound, how does the “hERG current change (%, negative = inhibition) at 10uM” value read?
Answer: Its value is 0.608%.

Question: For `O=C(CN(Cc1ccccc1)C(=O)CNS(=O)(=O)c1ccccc1)NCc1ccco1`, which “hERG current change (%, negative = inhibition) at 10uM” value is on record?
Answer: Its value is -0.255%.

Question: `C=CCn1c(C)cc(C(=O)CSc2nnc(NCc3ccccc3)s2)c1C` was tested. Which “hERG current change (%, negative = inhibition) at 10uM” value did it give?
Answer: Its value is -8.54%.

Question: `O=C(NC1CCCC1)C(c1ccncc1)N(C(=O)c1ccco1)c1ccc(Cl)cc1` (centres unmarked) was tested. Which “hERG current change (%, negative = inhibition) at 10uM” value did it give?
Answer: The value was -4.59%.

Question: `COc1cccc2cc(C(=O)NC(C)c3ccccc3)c(=O)oc12` (centres unmarked) was tested. Which “hERG current change (%, negative = inhibition) at 10uM” value did it give?
Answer: The value was 16.3%.

Question: How did the “hERG current change (%, negative = inhibition) at 10uM” value turn out when `COc1ccc(S(=O)(=O)NC(C)C(=O)O)cc1` (centres unmarked) was run?
Answer: The value was 1.62%.

Question: Which “hERG current change (%, negative = inhibition) at 10uM” value does the source give for `CSc1ccccc1NC(=O)CSCc1ccc(C)cc1` here?
Answer: The value was -7.79%.

Question: With `CCC(C(=O)NC1CCCCCC1)n1nc(C)c2c(C)n(-c3ccccc3)nc2c1=O` (centres unmarked) as the compound, how does the “hERG current change (%, negative = inhibition) at 10uM” value read?
Answer: Its value is -23.4%.

Question: `Cc1nn(S(=O)(=O)N2CCOCC2)c(C)c1Br` was tested. Which “hERG current change (%, negative = inhibition) at 10uM” value did it give?
Answer: The value was -0.162%.

Question: With `O=C(Cn1cnc2c(nc3n2CCCCC3)c1=O)Nc1cccc(C(F)(F)F)c1` as the compound, how does the “hERG current change (%, negative = inhibition) at 10uM” value read?
Answer: The value was -52.3%.

Question: Which “hERG current change (%, negative = inhibition) at 10uM” value does the source give for `OCC1(Cc2ccccc2)CCCN(Cc2c[nH]c3ccccc23)C1` (centres unmarked) here?
Answer: Its value is -27%.

Question: `Cc1ccc(C(=O)NCc2ccc(Cl)cc2)cc1S(=O)(=O)N1CCCCC1` was tested. Which “hERG current change (%, negative = inhibition) at 10uM” value did it give?
Answer: Its value is -0.995%.

Question: For `OCCC1CN(Cc2ccc(F)cc2Cl)CCN1CCc1ccccc1` (centres unmarked), which “hERG current change (%, negative = inhibition) at 10uM” value is on record?
Answer: The value was -67.4%.

Question: `COc1cc2[nH]c3ccccc3c2cc1C` was tested. Which “hERG current change (%, negative = inhibition) at 10uM” value did it give?
Answer: Its value is 2.45%.

Question: Which “hERG current change (%, negative = inhibition) at 10uM” value does the source give for `Fc1ccc(Cn2nnnc2CN2CCC(n3nnc4cc(C(F)(F)F)ccc43)CC2)cc1` here?
Answer: The value was -69.6%.

Question: Which “hERG current change (%, negative = inhibition) at 10uM” value does the source give for `Cc1csc(=O)n1CCC(=O)OCC(=O)c1c(N)n(CC(C)C)c(=O)n(C)c1=O` here?
Answer: The value was -26.2%.

Question: Which “hERG current change (%, negative = inhibition) at 10uM” value does the source give for `CC(NC(=O)CNC(=O)c1ccccc1F)c1ccc(-n2ccnc2)cc1` (centres unmarked) here?
Answer: Its value is -64%.

Question: Which “hERG current change (%, negative = inhibition) at 10uM” value does the source give for `O=C(NC(=S)Nc1cccc(-c2ccc(CO)o2)c1)c1cccs1` here?
Answer: Its value is 23.7%.

Question: How did the “hERG current change (%, negative = inhibition) at 10uM” value turn out when `Cc1nc2ccccc2c(=O)n1-c1ccc(F)cc1` was run?
Answer: Its value is -12.1%.

Question: `COC(=O)c1ccc(CN2C(=O)NC3(CCCCC3C)C2=O)o1` (centres unmarked) was tested. Which “hERG current change (%, negative = inhibition) at 10uM” value did it give?
Answer: The value was -11.4%.

Question: Which “hERG current change (%, negative = inhibition) at 10uM” value does the source give for `COc1ccc2c(=O)c3c(=O)n(Cc4ccco4)c(-c4ccco4)nc3oc2c1` here?
Answer: The value was -62.4%.

Question: How did the “hERG current change (%, negative = inhibition) at 10uM” value turn out when `N#C/C(=C/c1ccc(N2CCCC2)c([N+](=O)[O-])c1)c1nc2ccccc2[nH]1` was run?
Answer: The value was -3.43%.

Question: How did the “hERG current change (%, negative = inhibition) at 10uM” value turn out when `N#C/C(=C(\O)Cc1ccccc1)c1nc2ccccc2[nH]1` was run?
Answer: Its value is 15.6%.

Question: How did the “hERG current change (%, negative = inhibition) at 10uM” value turn out when `O=c1[nH]c(/C=C\c2ccccc2F)nc(O)c1[N+](=O)[O-]` was run?
Answer: Its value is 17.5%.

Question: With `CN(C)S(=O)(=O)c1ccc(N2CCCC2)c(C(=O)N2CCN(c3ccc([N+](=O)[O-])cc3)CC2)c1` as the compound, how does the “hERG current change (%, negative = inhibition) at 10uM” value read?
Answer: The value was -76.7%.

Question: How did the “hERG current change (%, negative = inhibition) at 10uM” value turn out when `CCCNC(=O)C1CCN(S(=O)(=O)c2cccc3nonc23)CC1` was run?
Answer: Its value is -3.97%.

Question: For `CSc1ccccc1NC(=O)CN(C)CC(=O)Nc1ccc(Cl)cc1[N+](=O)[O-]`, which “hERG current change (%, negative = inhibition) at 10uM” value is on record?
Answer: Its value is -31.6%.

Question: With `CCOC(=O)Cc1cc(=O)n2[nH]c(-c3ccccc3)c(-c3ccccc3)c2n1` as the compound, how does the “hERG current change (%, negative = inhibition) at 10uM” value read?
Answer: Its value is -18%.

Question: Which “hERG current change (%, negative = inhibition) at 10uM” value does the source give for `Cc1ccc2nc(/N=C(\N)NC(=O)NC3CCCCC3)nc(C)c2c1` here?
Answer: The value was -76.4%.

Question: How did the “hERG current change (%, negative = inhibition) at 10uM” value turn out when `CCc1nnc(NS(=O)(=O)c2ccc(N=Cc3c(C)[nH]n(-c4ccc(Cl)cc4)c3=O)cc2)s1` was run?
Answer: Its value is 17.7%.

Question: With `Cc1ccc(/C(N)=N/OC(=O)c2ccc3ccccc3c2)cc1` as the compound, how does the “hERG current change (%, negative = inhibition) at 10uM” value read?
Answer: Its value is 0.62%.

Question: For `CC(C)COc1ccc(C(=O)CCN2CCCCC2)cc1.Cl`, which “hERG current change (%, negative = inhibition) at 10uM” value is on record?
Answer: Its value is -41.4%.

Question: With `Cc1cc(Cl)ccc1OCC(=O)OCC(=O)NC1CCS(=O)(=O)C1` (centres unmarked) as the compound, how does the “hERG current change (%, negative = inhibition) at 10uM” value read?
Answer: The value was -12.2%.

Question: Which “hERG current change (%, negative = inhibition) at 10uM” value does the source give for `Cc1cccc(CNc2ncnc3ccc(-c4ccoc4)cc23)c1` here?
Answer: The value was -12.4%.

Question: `N#CC[C@H](Cc1ccccc1)N1CC[C@@H](NC(=O)OCc2ccccc2)CCC1=O` was tested. Which “hERG current change (%, negative = inhibition) at 10uM” value did it give?
Answer: Its value is -45.1%.

Question: With `O=C1CN(C(=O)CSc2nnc(Nc3ccccc3)s2)c2ccccc2N1` as the compound, how does the “hERG current change (%, negative = inhibition) at 10uM” value read?
Answer: The value was 0.255%.

Question: For `CCC(CC)c1nn2c(N)c(/C=C3\C=Nc4ccccc43)c(=O)nc2s1`, which “hERG current change (%, negative = inhibition) at 10uM” value is on record?
Answer: The value was 0.567%.

Question: For `COc1ccc(CNCCc2c[nH]c3ccccc23)c(OC)c1OC.O=C(O)C(=O)O`, which “hERG current change (%, negative = inhibition) at 10uM” value is on record?
Answer: Its value is -7.44%.

Question: How did the “hERG current change (%, negative = inhibition) at 10uM” value turn out when `Cc1ccc2nc(-c3ccc(-c4cccc(Cl)c4)cc3)c(NCc3ccccc3)n2c1.O=C(O)C(F)(F)F` was run?
Answer: The value was -1.52%.

Question: With `O=C(NC1CCCCC1)C1CCCN1S(=O)(=O)c1ccc(F)cc1` (centres unmarked) as the compound, how does the “hERG current change (%, negative = inhibition) at 10uM” value read?
Answer: The value was -0.938%.

Question: How did the “hERG current change (%, negative = inhibition) at 10uM” value turn out when `CCN(CC)CC#CCC(C)(c1ccccc1)c1ccccc1.Cl` was run?
Answer: The value was -54.8%.

Question: For `CCc1cc2cc(C)ccc2nc1SCC(=O)N1CCN(C(=O)c2ccco2)CC1`, which “hERG current change (%, negative = inhibition) at 10uM” value is on record?
Answer: Its value is -53.4%.

Question: Which “hERG current change (%, negative = inhibition) at 10uM” value does the source give for `CCc1ccc(-c2cc(C(F)(F)F)n3nc(C(=O)Nc4cnn(Cc5ccccc5C)c4)cc3n2)s1` here?
Answer: The value was 5.41%.

Question: `Cl.N=c1sccn1CC(=O)Nc1cc(S(=O)(=O)N2CCCC2)ccc1Cl` was tested. Which “hERG current change (%, negative = inhibition) at 10uM” value did it give?
Answer: Its value is -39.5%.

Question: With `COc1ccc2nc(C)cc(N3CCN(S(=O)(=O)c4ccccc4F)CC3)c2c1` as the compound, how does the “hERG current change (%, negative = inhibition) at 10uM” value read?
Answer: The value was -75.9%.

Question: For `CN1CCc2c(n(CC(O)CN(CCO)CCO)c3ccccc23)C1=O.Cl` (centres unmarked), which “hERG current change (%, negative = inhibition) at 10uM” value is on record?
Answer: The value was 6.94%.

Question: For `Cc1cccc(N2CC(C(=O)OCc3ccc([N+](=O)[O-])cc3)CC2=O)c1` (centres unmarked), which “hERG current change (%, negative = inhibition) at 10uM” value is on record?
Answer: The value was -64%.

Question: How did the “hERG current change (%, negative = inhibition) at 10uM” value turn out when `CCN(CC)CCNC(=S)Nc1ccc2nc(N3CCCC3)cc(C)c2c1` was run?
Answer: The value was -8.93%.

Question: How did the “hERG current change (%, negative = inhibition) at 10uM” value turn out when `O=C1C2CCCN2C(=O)N1CCCN1CCN(c2cccc(Cl)c2)CC1` (centres unmarked) was run?
Answer: The value was -2.8%.

Question: For `CCn1cc(CN2CCC(n3nccc3NC(=O)CCCc3ccccc3)CC2)c(C)n1`, which “hERG current change (%, negative = inhibition) at 10uM” value is on record?
Answer: Its value is -28.4%.

Question: `CNC(=O)c1c(NC(NC(=O)c2ccco2)C(=O)c2ccc(Cl)cc2)sc2c1CCCC2` (centres unmarked) was tested. Which “hERG current change (%, negative = inhibition) at 10uM” value did it give?
Answer: The value was -20.3%.

Question: Which “hERG current change (%, negative = inhibition) at 10uM” value does the source give for `COc1ccc2c(c1OC)C(=O)OC2C1c2c(cc3c(c2OC)OCO3)CCN1C.Cl` (centres unmarked) here?
Answer: The value was -1.88%.
